Results with a measured potency or affinity are listed apart. The source made the active and inactive calls.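 The calls were made as follows: active = fitted half-maximal dose no more than twice the top valid tested dose, for compounds that lower signal; inconclusive = fit invalid, or curve flat with activity between -70 and -30; inactive = potency past limit, curve flat within ±30, or signal increasing.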
Target: NAD-dependent protein deacylase sirtuin-5, mitochondrial (Homo sapiens) (UniProt Q9NXA8)
Sequence (Q9NXA8 whole entry, looked up): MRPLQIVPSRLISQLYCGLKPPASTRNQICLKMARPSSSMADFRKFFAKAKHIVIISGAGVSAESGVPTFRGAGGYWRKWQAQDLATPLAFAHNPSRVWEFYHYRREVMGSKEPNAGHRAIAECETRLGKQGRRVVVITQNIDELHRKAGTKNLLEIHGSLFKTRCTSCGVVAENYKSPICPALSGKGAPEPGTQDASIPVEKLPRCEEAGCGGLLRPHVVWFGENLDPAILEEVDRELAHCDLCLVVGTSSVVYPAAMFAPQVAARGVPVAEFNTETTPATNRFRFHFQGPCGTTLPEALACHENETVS
Assay: blockers of sirtuin-5 peptide desuccinylation – biochemical, fluorescence imaging, cherry-pick, set 6, dose response (AID 720597);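 also: lower AMC signal can also come from blocking the trypsin step; 0% = median of neutral control wells and -100% = median of positive control wells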
Details: Purified SirT5, succinyl-peptide-AMC/trypsin fluorescence; series mostly up to 15 µM; activity change, negative = inhibition: at the top concentration

Activity change, negative = inhibition, inactive:
Cc1ccc(S(=O)(=O)Nc2ccc3c(c2)C(=O)N([C@H](C)CO)C[C@@H](C)[C@H](CN(C)C(=O)Nc2ccc(F)cc2)OCCCC[C@H](C)O3)cc1 -3.75%
C[C@@H]1CN([C@H](C)CO)C(=O)c2cc(NS(=O)(=O)c3ccc(Cl)cc3)ccc2O[C@@H](C)CCCCO[C@@H]1CN(C)Cc1ccc2c(c1)OCO2 -15.4%
CO[C@@H]1CC[C@@H]2CCN(C)C(=O)C[C@H](c3ccccc3)CN(C)C(=O)c3cccc(C#N)c3OC[C@@H]1O2 -15.7%
C[C@@H]1CN([C@@H](C)CO)C(=O)Cc2cc(NC(=O)Nc3ccccc3)ccc2O[C@H]1CN(C)S(=O)(=O)c1ccc(F)cc1 -30.5%
C[C@H]1CN([C@@H](C)CO)C(=O)c2cccc(NC(=O)c3nc4ccccc4s3)c2O[C@H]1CN(C)Cc1ccc(C(F)(F)F)cc1 4.41%
COc1ccccc1-c1ccc([C@@H]2[C@@H]3CN(S(=O)(=O)c4ccc(-c5ccccc5)cc4)C[C@H]2N3)cc1 29.3%
C[C@H](CO)N1C[C@H](C)[C@H](CN(C)Cc2ccncc2)Oc2ccc(NC(=O)CCN3CCOCC3)cc2C1=O -11.7%
Cc1ccc(S(=O)(=O)N(C)C[C@H]2OCCCC[C@@H](C)Oc3ccc(NS(=O)(=O)c4ccc(Cl)cc4)cc3C(=O)N([C@@H](C)CO)C[C@H]2C)cc1 21.4%
CC(C)CC#Cc1ccc2c(c1)O[C@@H](CN(C)S(=O)(=O)c1cccc(F)c1)[C@@H](C)CN([C@@H](C)CO)S2(=O)=O -21.2%
O=C(NCC[C@H]1CC[C@@H](NS(=O)(=O)c2cccc(F)c2)[C@@H](CO)O1)C1CCOCC1 6.94%
O=C(CCN1CCCCC1)N[C@@H]1CC[C@@H](CC(=O)N2CCC(Cc3ccccc3)CC2)O[C@H]1CO 0.115%
C[C@@H]1CN([C@@H](C)CO)C(=O)c2cc(NS(=O)(=O)c3ccc(Cl)cc3)ccc2O[C@@H](C)CCCCO[C@@H]1CN(C)Cc1ccc(C(F)(F)F)cc1 3.58%
CO[C@H]1CN(C)C(=O)c2cc(NC(=O)c3ccccc3F)ccc2OC[C@H](C)NC[C@@H]1C -19.5%
C/C=C/c1ccc([C@@H]2[C@H](CO)N(CC3CC3)C23CN(S(=O)(=O)CC)C3)cc1 1.88%
C[C@@H]1CN([C@@H](C)CO)C(=O)c2cccc(NC(=O)c3nc4ccccc4s3)c2O[C@H]1CN(C)Cc1ccc(C(F)(F)F)cc1 16.9%
O=C(C[C@@H]1CC[C@@H](NC(=O)Nc2cccc(F)c2)[C@H](CO)O1)NCC1CC1 1.72%
Cc1ccc(S(=O)(=O)N(C)C[C@@H]2OCCCC[C@H](C)Oc3ccc(NS(=O)(=O)c4ccc(Cl)cc4)cc3C(=O)N([C@@H](C)CO)C[C@@H]2C)cc1 -15.5%
Cc1ccc(-c2ccc3c(c2)O[C@H](CN(C)Cc2cccnc2)[C@H](C)CN([C@H](C)CO)S3(=O)=O)cc1 1.72%
CC(C)NC(=O)N[C@H]1CC[C@H](CCNC(=O)C2CCCC2)O[C@@H]1CO 3.67%
CN(C)C(=O)c1cccc(-c2ccc([C@@H]3[C@H]4CN(S(C)(=O)=O)CCCCN4[C@H]3CO)cc2)c1 -14.8%
C[C@H]1CN([C@@H](C)CO)C(=O)c2cc(NC(=O)CCC(F)(F)F)ccc2O[C@H]1CN(C)Cc1ccc(C(F)(F)F)cc1 -26.3%
C[C@@H]1CN([C@H](C)CO)C(=O)c2cc(NC(=O)NC3CCCCC3)ccc2O[C@@H](C)CCCCO[C@@H]1CN(C)Cc1ccc(Cl)c(Cl)c1 3.17%
COc1ccc(NC(=O)Nc2ccc3c(c2)C(=O)N([C@@H](C)CO)C[C@H](C)[C@H](CN(C)Cc2ccc(Cl)c(Cl)c2)O3)cc1 -4.73%
C[C@@H]1CN([C@@H](C)CO)C(=O)c2cc(NC(=O)Cc3ccccc3)ccc2O[C@@H]1CN(C)Cc1ccc(Oc2ccccc2)cc1 44.1%
COc1ccc(S(=O)(=O)Nc2ccc3c(c2)C(=O)N([C@H](C)CO)C[C@H](C)[C@H](CN(C)Cc2ccc(Oc4ccccc4)cc2)O3)cc1 13.6%
C[C@H](CO)N1C[C@H](C)[C@H](CN(C)Cc2ccccc2F)Oc2cc(C#CC3CC3)ccc2S1(=O)=O 37.8%
CNC[C@H]1Oc2ccc(NC(=O)Nc3ccc(F)cc3)cc2CC(=O)N([C@@H](C)CO)C[C@@H]1C 19.6%
C[C@@H]1CN([C@H](C)CO)S(=O)(=O)c2ccc(C#CC(C)(C)O)cc2O[C@@H]1CN(C)Cc1ccc(-c2ccccc2)cc1 27.4%
O=C(CC1CC1)N1CC2(C1)[C@@H](c1ccccc1)[C@@H](CO)N2Cc1cccc(F)c1 -9.95%
CN(C[C@H]1[C@@H](c2ccc(C3=CCCC3)cc2)[C@@H](CO)N1CCC(F)(F)F)S(C)(=O)=O 41.9%
C[C@H]1CN([C@@H](C)CO)S(=O)(=O)c2ccc(C#CC(C)(C)O)cc2O[C@@H]1CN(C)Cc1ccc(-c2ccccc2)cc1 -4.96%
Cc1noc(C)c1NC(=O)Nc1cccc2c1O[C@@H](CN(C)Cc1ccc(Oc3ccccc3)cc1)[C@@H](C)CN([C@H](C)CO)C2=O -13%
COc1ccc(S(=O)(=O)Nc2ccc3c(c2)C(=O)N([C@H](C)CO)C[C@@H](C)[C@H](CN(C)S(=O)(=O)c2ccccc2)OCCCC[C@@H](C)O3)cc1 -23.2%
C[C@@H]1CN([C@@H](C)CO)C(=O)Cc2cc(NC(=O)Nc3ccc(F)cc3)ccc2O[C@@H]1CN(C)C 12.7%
COc1cccc(NC(=O)N2CC(=O)N3[C@H](C2)[C@@H](c2ccc(C#CCC4CCCC4)cc2)[C@@H]3CO)c1 34.8%
C[C@H]1CN([C@@H](C)CO)C(=O)c2ccccc2-c2ccccc2CO[C@@H]1CN(C)C(=O)Nc1ccccc1C(F)(F)F 7.56%
CC(C)CC#Cc1ccc2c(c1)O[C@H](CN(C)C(=O)CC1CC1)[C@@H](C)CN([C@@H](C)CO)S2(=O)=O 5.03%
Cn1cnc(CCNC(=O)C[C@@H]2CC[C@@H]3[C@H](COC[C@@H](O)CN3C(=O)Nc3ccc(Cl)cc3)O2)c1 2.98%
COc1ccc(S(=O)(=O)N(C)C[C@H]2OCCCC[C@H](C)Oc3ccc(NS(=O)(=O)c4ccc(Cl)cc4)cc3C(=O)N([C@H](C)CO)C[C@H]2C)cc1 -2.51%

Reference: PubChem BioAssay AID720597 (Broad Institute, 2013)
